The nature of assay [1]: anti-His antibody binders, primary screen, artefact control for SMM control protein annotation, biochemical, small-molecule microarray, 635 nm fluorescence (AID 1128).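 Also: score merges feature fluorescence with signal-to-noise for each printed compound spot.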 The conditions noted are these: anti-His Alexa647 antibody binding, higher = more signal.
The subject of assay [2] is Human papillomavirus type 1a E7 protein (residues 1-88). Kind of assay: HPV1a E7 small-molecule binders, primary screen, biochemical, small-molecule microarray, residues 1-88, 635 nm (AID 1129). The conditions noted are these: small-molecule microarray binding, fluorescence 635 nm; higher = more signal.
Assay [3] deals with Focal adhesion kinase 1 (Homo sapiens) (UniProt Q05397). In words: small-molecule microarray binders of FAK, primary screen, biochemical, 635/667 nm fluorescence, BSA, DTT (AID 1130).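 Also: composite of spot emission at 667 nm and signal to noise over triplicate slides.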 To be noted: PTK2 binding, 635 nm fluorescence, higher = more signal.
The subject of assay [4] is Fibrinogen (Alexa647-labelled). In words: fibrinogen binders on compound microarrays, profiling panel, artefact control for SMM control-protein annotation, biochemical, small-molecule microarray, 635/667 nm fluorescence (AID 1131).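 Also: z-score merges 667 nm fluorescence with per-spot signal-to-noise over triplicate slides.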 The conditions noted are these: fibrinogen-A647 binding fluorescence, higher = more signal.
In assay [5] the target is Follistatin (Homo sapiens) (UniProt P19883). Kind of assay: follistatin binders on small-molecule microarrays, primary screen, biochemical, small-molecule microarray, 635/667 nm fluorescence (AID 1132). The conditions noted are these: FST binding, 635 nm fluorescence, higher = more signal.
Assay [6] deals with Fibroblast growth factor 2 (Homo sapiens) (UniProt P09038). Kind of assay: FGF2 binders on small-molecule microarrays, primary screen, biochemical, small-molecule microarray, 635/667 nm fluorescence (AID 1133). The conditions noted are these: small-molecule microarray binding, FGF2, fluorescence 635/667; higher = more signal.
Assay [7] is described as follows: mitochondrial membrane potential change in A549 cells, profiling panel, cell-based, JC-1 fluorescence, basal, 24 h, 100 nL (AID 1138).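 Also: A549 lung adenocarcinoma cells under basal conditions with no added stimulus; test concentration not given here.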 The conditions noted are these: higher = more signal.
A further assay deals with Lefty1. In words: Lefty1 binders on small-molecule microarrays, primary screen, biochemical, small-molecule microarray, 635/667 nm fluorescence (AID 1139). The conditions noted are these: small-molecule microarray binding, fluorescence 635/667; higher = more signal.
The subject of assay [8] is wheat germ agglutinin (Triticum aestivum), Alexa647-labelled. In words: wheat germ agglutinin binders on compound microarrays, profiling panel, artefact control for SMM control-protein annotation, biochemical, small-molecule microarray, 635/667 nm fluorescence (AID 1140).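 Also: score merges 667 nm feature emission with signal to noise over triplicate slides.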 To be noted: WGA-A647 binding, 635 nm fluorescence, higher = more signal.
The target in assay [9] is Luciferin 4-monooxygenase (Photinus pyralis) (UniProt P08659). In words: firefly luciferase enzyme inhibitors, primary screen, biochemical, luminescence, purified enzyme, 2006 set (AID 1141).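 Also: cell-free assay with purified firefly luciferase at 100 ng per well in PBS; test concentration not given here.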 The conditions noted are these: SteadyGlo luminescence, 30 min, higher = more signal, called active from +8 up or from −8 down.
Assay [10] deals with Wnt5a (protein binding on small-molecule microarray). Kind of assay: Wnt5a binders on small-molecule microarray, primary screen, biophysical, 635/667 nm fluorescence (AID 1142).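 Also: fluorescence read at 667 nm with signal to noise per printed feature.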 The conditions noted are these: 635 nm fluorescence, higher = more signal.
Assay [11] is described as follows: cell viability in Huh7 cells, primary screen, cytotoxicity control for HCV replication inhibitor project, CellTiter-Glo luminescence, basal, 48 h (AID 1143).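 Also: Huh7 hepatoma cells carrying a hepatitis C replication reporter with no stimulus; test concentration not given here.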 To be noted: Huh7 HCV replicon, higher = more signal, called active from +8 up or from −8 down. For orientation: Cellular ATP, detected with luciferase, serves as a proxy for viable cell number.
Assay [12] in a line: P. aeruginosa biofilm formation inhibitors, primary screen, PAO1 strain, BacTiter-Glo luminescence, LB-PBS (AID 1144). The conditions noted are these: 12 h, higher = more signal.
Assay [13] is described as follows: CREB reporter modulators without forskolin, primary screen, cell-based, PC12, CRE-LacZ reporter, unstimulated (AID 1145). To be noted: no forskolin, luminescence, 4.5 h, higher = more signal, called active from +8 up or from −8 down.
Assay [14] is described as follows: CREB reporter modulators under forskolin, primary screen, cell-based, PC12, CRE-LacZ reporter, forskolin-stimulated (AID 1146).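 Also: PC12 cells with 6xCRE LacZ reporter stimulated by forskolin 10 µM; beta-galactosidase reporter signal reflecting CREB driven transcription.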 To be noted: luminescence, 4.5 h, higher = more signal, called active from +8 up or from −8 down.
For assay [15], the target named is Streptavidin (Streptomyces avidinii) (UniProt P22629). Kind of assay: streptavidin binders on small-molecule microarray, primary screen, artefact control for SMM compound annotation, biophysical, 635/667 nm fluorescence (AID 1147).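 Also: signal reflects streptavidin binding to arrayed compounds as a control protein.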 To be noted: streptavidin binding, higher = more signal.
Assay [16] in a line: small-molecule binders of probe aInhba, primary screen, biochemical, small-molecule microarray, 635/667 nm fluorescence (AID 1148).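 Also: score merges 667nm spot fluorescence with signal-to-noise for antibody binding to printed compounds.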 The conditions noted are these: higher = more signal.
In assay [17] the target is Torsin-1A (Homo sapiens) (UniProt O14656). Kind of assay: torsin A binders from cell lysate, primary screen, small-molecule microarray, wild-type, 635/667 nm (AID 1149). The conditions noted are these: COS7 hTOR1A-WT lysate, 635 nm fluorescence, higher = more signal.
Assay [18] has the same target. Kind of assay: small-molecule binders of mutant TOR1A in lysate, primary screen, cell lysate, small-molecule microarray, COS7 lysate, 635/667 nm fluorescence (AID 1150).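 Also: score pools 667 nm emission and signal to noise measuring lysate protein binding.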 To be noted: COS7 hTOR1A mutant lysate, 635 nm fluorescence, higher = more signal.
Assay [19] relates to Sonic hedgehog protein (Shh). In words: small-molecule binders of Shh protein, primary screen, biochemical, small-molecule microarray, 635/667 nm fluorescence (AID 1151).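 Also: Shh protein binding to compounds spotted on small-molecule microarray slides; score combines spot fluorescence intensity with signal-to-noise across triplicate slides.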 The conditions noted are these: small-molecule microarray binding, 635 nm fluorescence; higher = more signal.

Active and inactive are the calls of the source. Unless noted, no rule for the calls is given here.

Chain of Follistatin (Homo sapiens) (P19883 whole entry, looked up): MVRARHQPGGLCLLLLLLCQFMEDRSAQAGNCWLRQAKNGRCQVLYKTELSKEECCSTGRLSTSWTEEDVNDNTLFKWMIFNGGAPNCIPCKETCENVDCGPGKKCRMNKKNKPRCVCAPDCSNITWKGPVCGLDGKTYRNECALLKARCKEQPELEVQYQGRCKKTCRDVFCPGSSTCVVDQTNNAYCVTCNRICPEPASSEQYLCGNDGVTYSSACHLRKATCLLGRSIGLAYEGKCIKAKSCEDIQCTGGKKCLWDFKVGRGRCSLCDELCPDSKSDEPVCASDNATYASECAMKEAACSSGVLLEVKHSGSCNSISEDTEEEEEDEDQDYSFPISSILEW
Chain of Streptavidin (Streptomyces avidinii) (P22629 whole entry, looked up): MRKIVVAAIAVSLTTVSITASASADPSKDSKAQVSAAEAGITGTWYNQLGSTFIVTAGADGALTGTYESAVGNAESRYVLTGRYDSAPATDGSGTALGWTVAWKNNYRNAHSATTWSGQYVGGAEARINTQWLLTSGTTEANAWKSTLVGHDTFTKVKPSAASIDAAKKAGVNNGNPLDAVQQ
Chain of Torsin-1A (Homo sapiens) (O14656 whole entry, looked up): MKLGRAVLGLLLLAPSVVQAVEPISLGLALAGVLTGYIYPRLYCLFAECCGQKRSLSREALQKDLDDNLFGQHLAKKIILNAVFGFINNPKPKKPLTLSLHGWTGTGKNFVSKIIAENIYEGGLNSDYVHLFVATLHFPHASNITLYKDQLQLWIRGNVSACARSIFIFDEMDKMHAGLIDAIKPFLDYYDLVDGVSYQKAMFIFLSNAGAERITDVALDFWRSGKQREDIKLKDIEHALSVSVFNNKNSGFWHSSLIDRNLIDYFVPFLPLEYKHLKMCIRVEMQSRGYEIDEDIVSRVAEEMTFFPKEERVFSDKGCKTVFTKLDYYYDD
Chain of Focal adhesion kinase 1 (Homo sapiens) (Q05397 whole entry, looked up): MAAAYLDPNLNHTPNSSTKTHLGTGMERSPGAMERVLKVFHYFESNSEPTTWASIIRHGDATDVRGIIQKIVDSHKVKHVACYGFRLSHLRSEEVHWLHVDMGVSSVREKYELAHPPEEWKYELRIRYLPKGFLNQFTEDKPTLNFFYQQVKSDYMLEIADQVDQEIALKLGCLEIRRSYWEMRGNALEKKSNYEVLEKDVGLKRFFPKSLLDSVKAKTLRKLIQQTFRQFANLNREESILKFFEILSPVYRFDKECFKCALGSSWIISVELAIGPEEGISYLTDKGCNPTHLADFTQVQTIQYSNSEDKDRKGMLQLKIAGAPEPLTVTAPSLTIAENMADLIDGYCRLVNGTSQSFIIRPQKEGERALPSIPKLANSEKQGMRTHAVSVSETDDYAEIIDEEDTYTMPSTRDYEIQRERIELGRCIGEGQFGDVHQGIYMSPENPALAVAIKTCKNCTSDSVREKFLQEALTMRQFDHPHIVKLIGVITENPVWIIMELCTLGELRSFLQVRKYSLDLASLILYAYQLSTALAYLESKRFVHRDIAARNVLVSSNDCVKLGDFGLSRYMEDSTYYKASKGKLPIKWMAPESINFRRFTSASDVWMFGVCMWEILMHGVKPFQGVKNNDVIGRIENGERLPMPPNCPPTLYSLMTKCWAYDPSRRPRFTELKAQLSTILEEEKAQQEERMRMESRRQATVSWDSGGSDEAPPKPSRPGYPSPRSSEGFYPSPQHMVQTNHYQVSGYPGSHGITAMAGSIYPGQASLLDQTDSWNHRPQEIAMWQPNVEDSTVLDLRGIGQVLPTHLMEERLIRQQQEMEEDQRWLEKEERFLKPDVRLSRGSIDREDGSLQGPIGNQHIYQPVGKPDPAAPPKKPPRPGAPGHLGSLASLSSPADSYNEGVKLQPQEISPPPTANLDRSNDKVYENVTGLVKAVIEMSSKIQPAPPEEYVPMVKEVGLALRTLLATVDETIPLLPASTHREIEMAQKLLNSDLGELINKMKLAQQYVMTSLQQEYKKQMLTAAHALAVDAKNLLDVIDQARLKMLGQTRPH
Chain of Fibroblast growth factor 2 (Homo sapiens) (P09038 whole entry, looked up): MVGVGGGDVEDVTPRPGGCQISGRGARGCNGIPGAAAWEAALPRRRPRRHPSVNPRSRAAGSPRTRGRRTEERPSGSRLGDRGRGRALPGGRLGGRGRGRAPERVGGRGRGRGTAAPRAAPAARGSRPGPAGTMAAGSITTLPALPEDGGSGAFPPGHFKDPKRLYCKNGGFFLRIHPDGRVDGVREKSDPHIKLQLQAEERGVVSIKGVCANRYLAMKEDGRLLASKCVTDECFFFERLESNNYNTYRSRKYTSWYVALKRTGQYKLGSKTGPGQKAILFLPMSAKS
Chain of Luciferin 4-monooxygenase (Photinus pyralis) (P08659 whole entry, looked up): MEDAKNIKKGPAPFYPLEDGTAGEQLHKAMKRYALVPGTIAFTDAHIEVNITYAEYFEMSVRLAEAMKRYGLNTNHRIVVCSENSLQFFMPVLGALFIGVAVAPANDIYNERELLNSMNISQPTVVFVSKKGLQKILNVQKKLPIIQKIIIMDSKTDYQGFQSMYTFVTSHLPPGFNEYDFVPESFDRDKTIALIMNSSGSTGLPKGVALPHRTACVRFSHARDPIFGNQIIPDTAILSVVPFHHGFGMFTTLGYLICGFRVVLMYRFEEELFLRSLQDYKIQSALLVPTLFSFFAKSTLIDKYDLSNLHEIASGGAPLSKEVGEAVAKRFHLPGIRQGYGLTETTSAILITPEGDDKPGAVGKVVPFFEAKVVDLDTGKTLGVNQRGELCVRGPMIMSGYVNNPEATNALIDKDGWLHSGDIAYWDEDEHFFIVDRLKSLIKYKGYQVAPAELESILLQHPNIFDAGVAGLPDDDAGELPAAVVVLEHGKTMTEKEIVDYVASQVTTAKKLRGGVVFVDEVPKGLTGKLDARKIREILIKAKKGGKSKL

As for `COCCCN1C(=O)[C@@]2(c3ccc([N+](=O)[O-])cc3)CC(=O)N(C3CCCCC3)[C@@H]2c2ccc(CO)cc21`, the composite z-score in assay [1] is 0.245; in [2], -0.62; in [3], -0.101; in assay [4] it was -0.538; in [5], 1.14; in [6], 0.594. The composite z-score with Lefty1 was 0.655; in [8] it was -0.0848; in [10], -0.0976; in [15], -0.226; in assay [16] it was -0.214; with Torsin-1A (Homo sapiens) [17] it was 0.0116. Moreover, the composite z-score is -0.289 with Torsin-1A (Homo sapiens) [18] and 1.41 in assay [19]. The z-score in assay [7] is -0.39; in [9], -0.302 (inactive); in assay [11], -0.253 (inactive); in assay [12], 0.0798 (inactive); in assay [13] it was -0.761 (inactive); in assay [14], -0.593 (inactive).
With `CC(C)N1C(=O)c2ccccc2[C@](C)(C(=O)NCc2ccccc2)[C@@H]1c1ccc(CO)cc1`, the composite z-score in assay [1] was 3.09; in assay [2], 0.29; in [3] it was 0.239; in assay [4], -1.77; in [5] it was -0.24; in assay [6], -0.131. Further, the composite z-score with Lefty1 was -0.554; in [8], -0.444; in [10], -0.111; in assay [15], -0.558; in [16], -0.154; with Torsin-1A (Homo sapiens) [17], 1.3. The composite z-score was -0.119 with Torsin-1A (Homo sapiens) [18] and -0.0391 in assay [19]. Further, the z-score in assay [7] was -0.39; in assay [9] it was -1.06 (inactive); in assay [11], -0.139 (inactive); in assay [12], 0.261 (inactive); in assay [13], 0.558 (inactive); in assay [14], -0.074 (inactive).
Turning to `COc1ccc(C(=O)Nc2ccc(CN3C(=O)[C@@]4(O[C@@H](CC(=O)N5CCC[C@H]5CO)[C@H]([Si](C)(C)c5ccc(OC)cc5)[C@H]4C)c4ccccc43)cc2)cc1`, the composite z-score is -0.271 in assay [1]; 1.2 in [2]; 1.02 in [3]; 0.655 in assay [4]; 1.33 in [5]; 1.68 in assay [6]. The composite z-score in the assay with Lefty1 turned out to be 1.21; in assay [8], 0.763; in assay [10] it was 0.553; in assay [15], 0.648; in assay [16], 0.0074; in the assay with Torsin-1A (Homo sapiens) [17] it was 0.826. For the same compound, the composite z-score in the assay with Torsin-1A (Homo sapiens) [18] stood at 0.797; in assay [19], 1.66. Besides, the z-score is 3.25 in [7]; -2.38 (inactive) in assay [9]; -1.38 (inactive) in [11]; -1.34 (inactive) in assay [12]; 1.88 (inactive) in [13]; -0.0184 (inactive) in assay [14].
As to `CC(C)C[C@@H]1NC(=O)[C@H]2C[C@@H](C(=O)NCCCCCCN(C)C)[C@@H](c3ccc(O)cc3)N2C1=O`, the composite z-score in assay [1] is 2.44; in assay [2], 0.977; in [3], 0.34; in [4] it was 0.357; in assay [5], 1.35; in assay [6], 1.29. The composite z-score in the assay on Lefty1 is 1.19; in assay [8], 0.115; in [10], 0.836; in assay [15], 0.189; in assay [16], -0.147; in the assay with Torsin-1A (Homo sapiens) [17] it was 1.47. In addition, the composite z-score is 1.52 in the assay with Torsin-1A (Homo sapiens) [18] and 1.97 in [19]. For the same compound, the z-score in [7] was -0.0361; in assay [9] it was -0.263 (inactive); in assay [11] it was -0.29 (inactive); in [12] it was -0.041 (inactive); in assay [13], -0.398 (inactive); in [14] it was 0.425 (inactive).
`CS(=O)(=O)CCOC(=O)C1=CC(CCCO)=CC(c2ccc(CN3CCCC3)cc2)N(Cc2cc3c(cc2Br)OCO3)C=C1C(=O)OCCS(C)(=O)=O` (stereo not given): the composite z-score in [1] stood at 2.28; in [2], 0.712; in assay [3] it was 0.0113; in [4], 0.971; in assay [5] it was 0.694; in assay [6], 0.382. For the same compound, the composite z-score in the assay with Lefty1 was determined as 0.666; in assay [8], 0.914; in [10], 0.592; in assay [15], 1.5; in [16], 0.229; with Torsin-1A (Homo sapiens) [17], 2.09. Further, the results for the composite z-score (in the assay with Torsin-1A (Homo sapiens) [18]; in assay [19]) were 2.13 and 0.404, respectively. The z-score is 3.39 in assay [7]; -1.78 (inactive) in assay [9]; -0.277 (inactive) in assay [11]; 0.814 (inactive) in assay [12]; 4.06 (inactive) in assay [13]; -1.45 (inactive) in assay [14].
